Assay results as given in PubChem BioAssay AID1813 (Broad Institute, 2009).
The campaign covered roughly 300,000 compounds. About 2,500 (0.83%) were called active. Rule as the data show it: active = inhibition above about 60%; inconclusive = no clear call, values can overlap the other calls; inactive = below that. The full list was thinned out, with actives kept by preference.

Experiment: MLPCN primary screen, SNCA 5' untranslated region (AID 1813);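 also: H4 neuroglioblastoma cells stably carrying SNCA 5'UTR luciferase fusion; 0% = DMSO wells and 100% = positive control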
Conditions: alpha-synuclein 5'UTR reporter, inhibitor activity; active compounds read high; tested at 7.5 µM

Row | Compound | inhibition
1 | Cc1nc2c(c(C)nn2-c2ccccc2)c(C)c1C | -0.524% (inactive)
2 | CCOC(=O)C1C(=O)NCC1c1ccccc1 (configuration not stated) | -12.2% (inactive)
3 | CC(C)c1ccc(Cc2nnc(NCCCO)[nH]c2=O)cc1 | -13.1% (inactive)
4 | Cc1ccccc1NCC(=O)N/N=C\c1ccc([N+](=O)[O-])s1 | -43.2% (inactive)
5 | COc1ccc(C(=O)NCC2CCCN2S(=O)(=O)c2cccs2)cc1OC (configuration not stated) | 19.5% (inactive)
6 | COc1ccc(S(=O)(=O)N2CCC(C(=O)NCCC(=O)NCc3cccc(OC)c3)CC2)cc1 | 11.4% (inactive)
7 | CCN1CCN(C(c2cccnc2)c2cc(Cl)c3cccnc3c2O)CC1 (configuration not stated) | -29.1% (inactive)
8 | CC[C@]1(O)C[C@@H]2CN(CCc3c([nH]c4ccccc34)[C@@](C(=O)OC)(c3cc4c(cc3OC)N(C)[C@H]3[C@@](O)(C(=O)OC)[C@H](OC(C)=O)[C@]5(CC)C=CCN6CC[C@]43[C@@H]65)C2)C1 | 77.2% (active)
9 | CNC(=O)C(=O)N/N=C/c1ccccn1 | 10.9% (inactive)
10 | COC(=O)c1c(NC(=O)COc2ccc(Cl)cc2Cl)sc2c1CC(C)(C)NC2(C)C | 102% (active)
11 | O=C(CN1C(=O)c2ccccc2S1(=O)=O)NC1CCCCC1 | 6.72% (inactive)
12 | CC(C)CC[n+]1ccn(C2=C([O-])c3ccccc3C(=O)/C2=N\S(=O)(=O)c2ccccc2)c1 | -27.8% (inactive)
13 | Cc1ccc(C)c(S(=O)(=O)Nc2cc(C)on2)c1 | -13.8% (inactive)
14 | O=C(CN1C(=O)C2C3C=CC(C3)C2C1=O)NCCc1ccccc1Cl (configuration not stated) | -1.36% (inactive)
15 | CCOC(=O)N1CCN(S(=O)(=O)c2ccc(OC)cc2)CC1 | 4.08% (inactive)
16 | COc1ccc2c(c1)CCNC2Cc1ccc(OC)c(O)c1 (configuration not stated) | 11.8% (inactive)
17 | NC(=O)CCC(NS(=O)(=O)c1ccc(Cl)cc1)C(=O)NCc1ccccc1Cl (configuration not stated) | -12.6% (inactive)
18 | CCOc1cc(N2CCOCC2)c(OCC)cc1NC(=O)COc1cccc2cccnc12 | 88.8% (active)
19 | COc1cccc(/C=C2\C=C(c3ccc(C)cc3)OC2=O)c1OC(C)=O | -65.8% (inactive)
20 | CCOc1cc(NC(=O)c2ccccc2C(=O)O)c(OCC)cc1NC(=O)c1ccccc1F | 11.7% (inactive)
21 | CN(C(=O)c1cc2c(=O)n3ccccc3nc2s1)C1CCCCC1 | -42.4% (inactive)

Row | Compound | inhibition
22 | CC(=O)Nc1ccc(S(=O)(=O)NC2Cc3ccccc3C2)cc1 | -6.02% (inactive)
23 | Cc1oc2nc(SCC(=O)Nc3ccc(S(N)(=O)=O)cc3)nc(NC(=O)c3ccccc3)c2c1C | -1.45% (inactive)
24 | CCCCCc1ccc(-c2cn(Cc3ccc4ccccc4c3)nn2)cc1 | -16.4% (inactive)
25 | CC[C@H]1CN2CCc3cc(OC)c(OC)cc3[C@@H]2C[C@@H]1C[C@H]1NCCc2cc(OC)c(OC)cc21 | 109% (active)
26 | Oc1c(Cl)cc(Cl)c(Cl)c1Cc1c(O)c(Cl)cc(Cl)c1Cl | 77.3% (active)
27 | CCOC(=O)C(C)Oc1cccc2c(=O)n(CC(=O)NCCc3ccc(OC)c(OC)c3)ccc12 (configuration not stated) | 12.9% (inactive)
28 | CCc1nc2ccccc2c(C(=O)OC2CCCCC2=O)c1C (configuration not stated) | 8.85% (inactive)
29 | CN(C)c1nc(N)nc(CSc2nnnn2-c2cccc3ccccc23)n1 | 68.9% (active)
30 | CCCc1cc(=O)[nH]c(SCC(=O)c2cc(C)n(CCC)c2C)n1 | 23.4% (inactive)
31 | COc1cccc(/C=N/Nc2cc(C)nc(-c3ccccc3O)n2)c1O | 82.8% (active)
32 | CCN(CC)CCN(C(=O)c1ccc(S(=O)(=O)N2CCOCC2)cc1)c1nc2cc3c(cc2s1)OCCO3 | -15.5% (inactive)
33 | C/C(CC(=O)Nc1ccc(N(C)C)cc1)=N\NC(=O)c1ccccc1F | -40.2% (inactive)
34 | COc1ccc(Br)c2c1C(=O)CC2 | 8.26% (inactive)
35 | Cc1ccc(-c2nc(-c3ccncc3)no2)c(C)c1 | -108% (inactive)
36 | O=C(CN1C(=O)c2ccccc2S1(=O)=O)N1CCc2ccccc21 | 93.5% (active)
37 | CN(NC(=O)c1ccccc1)c1nc2ccccc2nc1C(F)(F)F | -26.7% (inactive)
38 | OCCC1CN(Cc2ccc3nsnc3c2)CCN1C1CCCCC1 (configuration not stated) | -4.85% (inactive)
39 | CCN(CC)c1ccc(/C=N/NC(=O)CNC(=O)c2cccnc2)cc1 | 5.51% (inactive)
40 | COc1ccc(Nc2cc(C)nc(-n3nc(C)cc3C)n2)cc1 | 92.8% (active)
41 | CC(=O)c1c(C)[nH]c(C(=O)COC(=O)c2cccc(S(=O)(=O)N(C)c3ccccc3)c2)c1C | -1.07% (inactive)
42 | CCn1c(-c2cccnc2Cl)nc2cc(C)c(C)cc21 | 24.4% (inactive)

Row | Compound | inhibition
43 | O=C(/C=C/c1cccc([N+](=O)[O-])c1)N1CCN(Cc2ccccc2)CC1 | -15.7% (inactive)
44 | Cc1ccc2c(c1)NCC(C(=O)NC1CCC(C)CC1)O2 (configuration not stated) | -67.9% (inactive)
45 | CC(Oc1ccccc1)C(=O)NN1Cc2ccccc2C1=N (configuration not stated) | -12.4% (inactive)
46 | CC(=O)NN1C(=O)c2ccccc2NC1c1ccccc1 (configuration not stated) | 19.3% (inactive)
47 | Oc1ccc(N=Nc2nccs2)c(O)c1 | 24.3% (inactive)
48 | Cc1ccc(S(=O)(=O)N/N=C(\c2ccccc2)C2CC2)cc1 | -11.6% (inactive)
49 | COc1ccc(CC(=O)NC(C)CCc2ccccc2)cc1 (configuration not stated) | 1.27% (inactive)
50 | CNC(=O)c1csc(Cc2c(Cl)sc3ccc(Cl)cc23)n1 | -10.2% (inactive)
51 | Cc1ccc(S(=O)(=O)N2CCCCC2)cc1C(=O)N(C)CC(=O)Nc1cccc(F)c1 | 11% (inactive)
52 | CN(C)CCCN(C(=O)c1ccc(S(=O)(=O)N2CCCc3ccccc32)cc1)c1nc2ccc(F)cc2s1 | 74.2% (active)
53 | COc1ccc(CCNC(=O)c2c(C)nn(-c3ccccc3)c2Cl)cc1 | 14.8% (inactive)
54 | COc1ccc(CN2CCC(n3nccc3NC(=O)CCCc3ccccc3)CC2)cc1C | 23.5% (inactive)
55 | COc1ccc(/C=C/C(=O)Nc2ccc(C)cc2)cc1S(=O)(=O)N1CCOCC1 | -60% (inactive)
56 | CC(=O)Nc1nc2ccccc2n1Cc1ccc(C)cc1 | 48.2% (inactive)
57 | Cc1ccc2[nH]c(=O)c(CN(C)S(=O)(=O)c3cccc4nonc34)cc2c1 | -5.89% (inactive)
58 | CSc1nc(N(C)NC(=O)c2cccc(C)c2)c2ccccc2n1 | 114% (active)
59 | CCCCCOc1ccc(/C=C/C(=O)NCCc2nc3ccccc3[nH]2)cc1OC | 14.1% (inactive)
60 | FC(F)(F)c1cnc(Oc2ccccc2-c2nnc(-c3ccc(Cl)cc3)o2)c(Cl)c1 | -1.16% (inactive)
61 | Cc1oc(-c2ccccc2Cl)[n+]([O-])c1C | 34.1% (inactive)
62 | CCCCN(C)CCNC(=O)CSCc1ccc(C)cc1 | 0.318% (inactive)
